Sampled rows, rich in hits. Any-hit rate of the full collection: about 2.4%.
POLI inh = inhibitors of human DNA polymerase iota. Q9UNA4. Pol iota fluorescent replication assay, 10 min. Potency, µM (top dose mostly 115 µM), inactives show top-dose activity, negative = inhibition, actives largely listed as inhibitors. actives 1% (n = 390,000). AID 588590
Target sequence (Q9UNA4 whole entry, looked up): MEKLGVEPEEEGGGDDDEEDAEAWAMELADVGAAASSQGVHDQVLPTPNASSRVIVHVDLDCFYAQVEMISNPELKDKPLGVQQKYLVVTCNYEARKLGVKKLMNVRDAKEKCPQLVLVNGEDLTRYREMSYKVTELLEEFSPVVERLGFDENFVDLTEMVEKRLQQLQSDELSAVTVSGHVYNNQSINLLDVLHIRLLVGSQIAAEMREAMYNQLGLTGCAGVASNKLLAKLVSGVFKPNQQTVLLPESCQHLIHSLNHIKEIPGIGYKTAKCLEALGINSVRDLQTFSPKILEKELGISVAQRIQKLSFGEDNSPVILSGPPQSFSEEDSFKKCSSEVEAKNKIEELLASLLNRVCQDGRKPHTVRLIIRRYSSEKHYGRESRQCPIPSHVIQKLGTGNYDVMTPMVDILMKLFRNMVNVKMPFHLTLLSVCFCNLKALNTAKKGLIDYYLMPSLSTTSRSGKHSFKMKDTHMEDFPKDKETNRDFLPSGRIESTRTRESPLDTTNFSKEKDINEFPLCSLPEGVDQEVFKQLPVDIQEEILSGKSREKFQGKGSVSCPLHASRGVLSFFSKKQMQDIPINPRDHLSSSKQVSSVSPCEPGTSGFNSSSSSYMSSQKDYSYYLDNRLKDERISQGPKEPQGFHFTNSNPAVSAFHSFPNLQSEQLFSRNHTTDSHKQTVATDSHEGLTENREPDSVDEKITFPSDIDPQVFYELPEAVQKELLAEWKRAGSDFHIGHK
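Pol iota at 10 nM preincubated 15 min with compounds at room temperature; reaction started with fluorescent substrate, 50 nM final. Fluorescence read kinetically at 0 and 10 min; buffer-only wells as negative control.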
Pol eta inh-1 = DNA polymerase eta (human) inhibition. Q9Y253. recombinant Pol eta, fluorescent DNA replication assay. Potency, µM (top dose mostly 114 µM), for inactives: top-dose activity change, negative = inhibition, most hits filed as inhibitors. actives 1.2% (n = 390,000). AID 588591; further: on the % scale 0 is the no-effect control and ±100 the full control effect
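Pol eta (10 nM) was preincubated with compounds for 15 min at room temperature, after which fluorescent replication substrate (50 nM final) was added to start the reaction. Fluorescence was read kinetically at 0 and 10 min.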
FEN1 inh = inhibitors of human flap endonuclease 1; actives 0.35% (n = 390,000); Recombinant FEN1 flap cleavage, fluorescence, 15 min; P39748; Potency, µM (doses to about 114 µM), for inactives: at the top dose activity change, negative = inhibition, most hits filed as inhibitors; further: on the % scale 0 is the no-effect control and ±100 the full control effect; nearly all actives have a fitted effect of over 65% in size
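Nuclease activity of 10 nM FEN1 was measured after 15 min of room-temperature exposure to titrated compounds, by adding 50 nM flap substrate and reading plates at 0 and 15 min.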
Pol kappa inh-1 = blocks human DNA polymerase kappa activity; Q9UBT6; purified Pol kappa, fluorescent DNA synthesis assay, 10 min; Potency, µM (highest dose often 107 µM), for the others: top-dose activity, negative = inhibition, most hits filed as inhibitors; actives 0.53% (n = 400,000); further: on the % scale 0 is the no-effect control and ±100 the full control effect
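Activity was followed as the change in fluorescence between reads at 0 and 10 min after starting the reaction with 50 nM substrate. Beforehand, 10 nM polymerase had been preincubated with compound for 15 min at room temperature.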
Pol beta inh = DNA polymerase beta (human) inhibition; Potency, µM (titrated, usually from 114 µM), inactives show at the highest dose activity change, negative = inhibition, usual class: inhibitors; P06746; actives 1.3% (n = 340,000); Pol beta primer extension/strand displacement, fluorescence kinetic; further: on the % scale 0 is the no-effect control and ±100 the full control effect
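Reaction started by 50 nM substrate onto compound-treated Pol beta (10 nM, 15 min preincubation, room temperature); plates read at 0 min and 10 min. Normalized concentration-effect data fitted by four-parameter Hill equation.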
PGK inhibitor = inhibitors of T. brucei phosphoglycerate kinase. Potency, µM (series often up to 57.5 µM), inactives show at the top dose activity change, negative = inhibition, actives largely listed as inhibitors. AID 602233. PGK/GAPDH coupled, Kinase-Glo luminescence, 60 min. actives 0.043% (n = 380,000); further: on the % scale 0 is the no-effect control and ±100 the full control effect; nearly all actives have a fitted effect of over 60% in size
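Luminescent ATP detection (Kinase-Glo Plus) follows a 60-minute room-temperature incubation, with wells lacking PGK as controls. Buffer: 100 mM TEA (pH 7.6), 5 mM MgCl2, 0.01% Tween-20. Coupling enzyme GAPDH (100 nM final) supplies unstable 1,3-BPG in-well.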
Pol kappa inh-2 = Pol kappa (human) inhibition, cherry-pick confirmation | shares compounds with Pol eta inh-1 | purified Pol-kappa, fluorescent strand-displacement substrate | Potency, µM, actives largely listed as inhibitors | actives 76% (n = 920) | AID 720501
Pol eta inh-2 = Pol eta (human) inhibition, cherry-pick confirmation. shares compounds with Pol eta inh-1. Pol eta primer extension, TAMRA/BHQ fluorescence, 10 min. Potency, µM, usual class: inhibitors. actives 64% (n = 2,600)
Numbers without * were called inactive; [ ] = another dose, or the depositor's remark. The call rests on the fitted dose curve; in most records, active means well fitted curve in the direction sought with a large enough effect; inconclusive means small, poorly fitted or top-dose-only effect, or another doubt; inactive means no such curve, though single readings can be large; an effect the other way counts as inactive or inconclusive. Potency means the concentration at half of the fitted maximal effect.

How did N#Cc1ccsc1NC(=O)COC(=O)C1=NNC(=O)CC1 do in these assays?
POLI inh: 14µM*; Pol eta inh-1: 20µM*; FEN1 inh: inconclusive; Pol kappa inh-1: inconclusive; PGK inhibitor: -10%; Pol eta inh-2: 76*

Results for COc1ccc(CCNC(=O)c2ccc3c(c2)CCN3S(=O)(=O)c2ccc(C)cc2)cc1OC ?
POLI inh: -1%; Pol eta inh-1: -17%; FEN1 inh: -17%; Pol kappa inh-1: 0%; Pol beta inh: 4%; PGK inhibitor: 4%

What do the screens show for `CCc1oc(C(=O)O)cc1COC`?
POLI inh: inconclusive; Pol eta inh-1: 28µM*; FEN1 inh: 1%; Pol kappa inh-1: -29%; Pol beta inh: 22µM*; PGK inhibitor: -20%; Pol eta inh-2: 30*

How did CC(=O)NS(=O)(=O)c1ccc(NC(=O)c2cc(-c3ccc(C)c(C)c3)nc3ccccc23)cc1 do in these assays?
POLI inh: -22%; Pol eta inh-1: 22µM*; FEN1 inh: -16%; Pol kappa inh-1: -7%; Pol beta inh: 25µM*; PGK inhibitor: inconclusive; Pol eta inh-2: 76*

How did CC(C)c1ccc(Nc2nc(Nc3ccc(Cl)cc3)nc(N3CCOCC3)n2)cc1 do in these assays?
POLI inh: -24%; FEN1 inh: -16%; Pol kappa inh-1: -7%

What do the screens show for `COc1ccccc1CNC(=O)c1ccc(N2Cc3cccc(OC)c3Oc3ncccc32)s1`?
POLI inh: -1%; Pol eta inh-1: -20%; FEN1 inh: -2%; Pol kappa inh-1: inconclusive; Pol beta inh: inconclusive; PGK inhibitor: -10%

How did C#Cc1ccc([C@H]2C=C(C(=O)O)O[C@@H](OCc3ccc(CO)cc3)C2)cc1 do in these assays?
POLI inh: inconclusive; Pol eta inh-1: 35µM*; FEN1 inh: -7%; Pol kappa inh-1: inconclusive; Pol beta inh: 28µM*; PGK inhibitor: -11%; Pol kappa inh-2: 42*

Results for CN(C)c1ccc(CNS(=O)(=O)c2ccc3[nH]c4c(c3c2)CCCCC4)cc1 ?
POLI inh: 25%; Pol eta inh-1: -11%; FEN1 inh: -14%; Pol kappa inh-1: -7%; Pol beta inh: 9%; PGK inhibitor: -6%

Results for Cc1cc(C(=O)COC(=O)c2ccc(NC(=O)CC#N)cc2)c(C)n1CCc1ccc(F)cc1 ?
POLI inh: -14%; Pol eta inh-1: -27%; FEN1 inh: -19%; Pol kappa inh-1: -21%; PGK inhibitor: -11%

What do the screens show for `CC(=O)c1ccc(NC(=O)CCc2c(C)nn(-c3ccc4nncn4n3)c2C)cc1`?
POLI inh: 10%; Pol eta inh-1: -6%; FEN1 inh: 15%; Pol kappa inh-1: -14%[60.1 µM]; Pol beta inh: -3%; PGK inhibitor: inactive

What do the screens show for `COc1cc(OC)c2ccc(=O)oc2c1C(CC(=O)N1CCCC1)c1ccc2c(c1)OCO2` (stereo unspecified)?
POLI inh: 71µM*; Pol eta inh-1: inconclusive; FEN1 inh: -16%; Pol kappa inh-1: 50µM*; Pol beta inh: 45µM*; PGK inhibitor: -22%; Pol eta inh-2: inconclusive

What do the screens show for `COc1ccc(CNc2nc(N)nc3nc[nH]c23)cc1`?
POLI inh: 16%; FEN1 inh: -11%; Pol kappa inh-1: -9%

How did Nc1nc[nH]c(=O)c1N do in these assays?
POLI inh: -2%; FEN1 inh: 6%; Pol kappa inh-1: 7%

What do the screens show for `Cc1cc(C)c(-c2n[nH]c3c2C(c2ccccc2F)N(Cc2ccco2)C3=O)c(O)c1` (stereo unspecified)?
POLI inh: -19%; Pol eta inh-1: -23%; FEN1 inh: -12%; Pol kappa inh-1: -1%; Pol beta inh: -22%; PGK inhibitor: 8%

Results for CCN(CC)S(=O)(=O)c1ccc(C(=O)N2CC(=O)Nc3ccc(F)cc3C2c2ccccc2)cc1 (stereo unspecified) ?
POLI inh: -4%; Pol eta inh-1: -14%; FEN1 inh: -2%; Pol kappa inh-1: 1%; Pol beta inh: -2%; PGK inhibitor: -9%

What do the screens show for `CC(/C=C/c1ccco1)=N\NC(=O)c1cc(Cl)ccc1O`?
POLI inh: 40µM*; Pol eta inh-1: 22µM*; FEN1 inh: -6%; Pol kappa inh-1: 79µM*; Pol beta inh: inconclusive; PGK inhibitor: 7%; Pol eta inh-2: inconclusive

How did CC(=O)COC(=O)C1CCN(S(=O)(=O)c2cc([N+](=O)[O-])ccc2Cl)CC1 do in these assays?
POLI inh: inconclusive; Pol eta inh-1: 32µM*; FEN1 inh: -11%; Pol kappa inh-1: inconclusive; Pol beta inh: 28µM*; PGK inhibitor: inactive; Pol eta inh-2: inconclusive

What do the screens show for `COc1ccccc1C(=O)N(Cc1ccco1)Cc1ccccc1F`?
POLI inh: 13%; Pol eta inh-1: -6%; FEN1 inh: -16%; Pol kappa inh-1: -3%; Pol beta inh: 37%; PGK inhibitor: 5%

How did Cc1cc(O)c(CN(C)C)c2c1C(=O)/C(=C/c1ccco1)O2 do in these assays?
POLI inh: inconclusive; Pol eta inh-1: 11µM*; FEN1 inh: inconclusive; Pol kappa inh-1: -94%; Pol beta inh: -7%; PGK inhibitor: -8%; Pol kappa inh-2: 34*; Pol eta inh-2: 54*

What do the screens show for `Nc1nnc(CC(=O)N/N=C/c2ccc(-c3cccc(C(=O)O)c3)o2)s1`?
POLI inh: 11µM*; Pol eta inh-1: 18µM*; FEN1 inh: inconclusive; Pol kappa inh-1: 25µM*; Pol beta inh: -1%; PGK inhibitor: -8%; Pol eta inh-2: 60*

How did O=[N+]([O-])c1ccc2c(c1)C=C/C2=C\c1ccc(C=S)cc1 do in these assays?
POLI inh: 0%; FEN1 inh: -21%; Pol kappa inh-1: -10%

How did CCCC[C@H](NC(=O)[C@H](CO)NC(=O)[C@H](Cc1ccc(O)cc1)NC(=O)[C@H](CO)NC(C)=O)C(=O)N[C@@H](CCC(=O)O)C(=O)N[C@@H](Cc1cnc[nH]1)C(=O)N[C@H](Cc1ccccc1)C(=O)N[C@@H](CCCNC(=N)N)C(=O)N[C@@H](Cc1c[nH]c2ccccc12)C(=O)NCC(=O)N[C@@H](CCCCN)C(=O)N1CCC[C@H]1C(=O)N[C@H](C(N)=O)C(C)C do in these assays?
Pol kappa inh-1: 12%[60.1 µM]
